Several values for one entry are separate records, joined by “and”; a condition that tells them apart may be missing. Equal entries are not always repeated. A structure can be active in one record and inactive in another. Activity calls are given as the source filed them. Rule as the data show it, unless noted: active = inhibition above about 80%; inactive = the rest.

As a reminder, the inhibition is the change of the read-out against control, counted positive when it falls. By viability is commonly meant a read-out of living cells in per cent, often relative to untreated cells.

A short description of experiment [1]: kinase inhibitors against Plasmodium liver-stage infection, cell-based, known kinase inhibitor set, luminescence, hepatoma host viability (AID 624392; call rule not given here;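 also: infected cells incubated roughly two days before readout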). The settings on record: Plasmodium liver stage in hepatoma cells, luciferase luminescence, concentration not given here; liver cell % of control: measured here: host liver cell viability; parasite % of control: stronger effect = lower value.

The nature of experiment [2]: LFS_MB_1R medulloblastoma cell growth inhibition, synergistic combos for chromothripsis tumors, cisplatin or BGB combos (AID 1671452).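 Also: cells exposed for 96 hours before readout.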 The note with it: LFS_MB_1R medulloblastoma cells, stronger effect = higher value.
The nature of experiment [3]: CRL2098 osteosarcoma cell growth inhibition, synergistic combos for chromothripsis tumors, BGB or cisplatin IC20 combos (AID 1671454).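 Also: cells exposed for 96 h before readout; 0% = vehicle DMSO and 100% = killing by high DMSO.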 The settings on record: CRL2098 osteosarcoma cells, drug combinations, stronger effect = higher value.
A short description of experiment [4]: HD-MB03 medulloblastoma cell growth inhibition, synergistic combos for chromothripsis tumors, BGB or cisplatin IC20 combos (AID 1671455; in the data active = inhibition above about 83%;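 also: 0% = vehicle DMSO and 100% = high DMSO as cytotoxic control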). The note with it: HD-MB03 medulloblastoma cells, stronger effect = higher value.
Experiment [5] is described as follows: UWB1.289 ovarian carcinoma cell growth inhibition, synergistic combos for chromothripsis tumors, BGB or cisplatin combos (AID 1671456).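 Also: cells exposed to compound for four days; 0% = vehicle DMSO and 100% = killing by high DMSO.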 The note with it: UWB1.289 ovarian carcinoma cells, stronger effect = higher value.
The nature of experiment [6]: LFS_MB_2R medulloblastoma cell growth inhibition, synergistic combos for chromothripsis tumors, cisplatin combos (AID 1671457).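 Also: cells exposed to compound for four days before readout.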 The note with it: LFS_MB_2R medulloblastoma cells, stronger effect = higher value.
Experiment [7] in a line: UWB1.289_BRCA1 ovarian cancer growth, cell-based, BGB or cisplatin combinations (AID 1671459). The note with it: UWB1.289 BRCA1 ovarian carcinoma, drug combinations, stronger effect = higher value.
Experiment [8] in a line: human astrocyte viability loss, single and combined drugs, cytotoxicity control for chromothriptic childhood tumor combination screen, cell-based, BGB or cisplatin IC20 combos (AID 1671460).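 Also: cells exposed to compounds for 96 hours before viability readout; 0% = vehicle and 100% = killing control.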 The note with it: Human astrocytes, drug combinations, stronger effect = higher value.
Experiment [9] in a line: growth inhibition of CRL1545 osteosarcoma cells, cell-based, cisplatin and BGB IC20 combos (AID 1671464).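 Also: cells exposed to compound for 96 hours before readout; 0% = vehicle DMSO and 100% = high DMSO killing control.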 The settings on record: stronger effect = higher value.
The nature of experiment [10]: liver-stage malaria parasite growth inhibition, primary screen, cell-based, HepG2, luciferase luminescence, HepG2 viability (AID 624349; in the data active = parasite load remaining mostly below about 12%, no sharp cut-off; inactive = mostly above about 10%;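 also: 100% = mean of DMSO negative control wells on the same plate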). The note with it: P. berghei liver stage in HepG2, luciferase luminescence, concentration not given here; parasite load remaining: stronger effect = lower value; viability: measured here: HepG2 viability without parasites.
A short description of experiment [11]: viability rescue of complex I mutant cybrids, primary screen, cell-based, galactose medium, ATP luminescence (AID 1645843;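 active = z-score of at least 1.8 in each of two replicates, scored against plate mean and spread of sample wells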;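 also: positive z means more ATP and so rescue of galactose-driven cybrid death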). The settings on record: complex I mutant cybrid cells, 72 h, stronger effect = higher value.
Experiment [12] concerns the target Mitogen-activated protein kinase 7 (Homo sapiens) (UniProt Q13164). Briefly: ERK5 transactivation activators in reporter cells, primary screen, cell-based, HTS (AID 1508626;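 active = luciferase signal above three times the same-plate solvent-only control wells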;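 also: luciferase driven by Gal4-ERK5 fusion binding five Gal4 sites before minimal TATA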). The settings on record: HeLa Gal4-ERK5 transactivation, 18 h, at 5 µM, stronger effect = higher value.
Where [13] appears, read: measured here: combination with BGB IC40, at 0.05 µM.
Where [14] appears, read: measured here: combination with cisplatin, at 0.5 µM.
The mark [15] stands for this setting: measured here: combination with cisplatin, at 5 µM.
Where [16] appears, read: measured here: combination with BGB at IC20, at 0.5 µM.
Where [17] appears, read: measured here: combination with cisplatin at IC20, at 0.5 µM.
The mark [18] stands for this setting: measured here: combo with BGB at IC20, at 0.5 µM.
Where [19] appears, read: measured here: combo with cisplatin at IC20, at 0.5 µM.
[20] abbreviates: measured here: inhibition with BGB combination, at 0.05 µM.
Setting [21] is: measured here: inhibition with cisplatin combination, at 0.05 µM.
The mark [22] stands for this setting: BGB combination, concentration series, at 5 µM.
Where [23] appears, read: cisplatin combination, concentration series, at 5 µM.
Where [24] appears, read: measured here: combo with BGB IC20, at 0.5 µM.
The mark [25] stands for this setting: measured here: combo with cisplatin IC20, at 0.5 µM.
Where [26] appears, read: measured here: with BGB IC20 combination, at 0.5 µM.
The mark [27] stands for this setting: measured here: with cisplatin IC20 combination, at 0.5 µM.

Mitogen-activated protein kinase 7 (Homo sapiens), sequence (Q13164 whole entry, looked up, the tested form may be a part): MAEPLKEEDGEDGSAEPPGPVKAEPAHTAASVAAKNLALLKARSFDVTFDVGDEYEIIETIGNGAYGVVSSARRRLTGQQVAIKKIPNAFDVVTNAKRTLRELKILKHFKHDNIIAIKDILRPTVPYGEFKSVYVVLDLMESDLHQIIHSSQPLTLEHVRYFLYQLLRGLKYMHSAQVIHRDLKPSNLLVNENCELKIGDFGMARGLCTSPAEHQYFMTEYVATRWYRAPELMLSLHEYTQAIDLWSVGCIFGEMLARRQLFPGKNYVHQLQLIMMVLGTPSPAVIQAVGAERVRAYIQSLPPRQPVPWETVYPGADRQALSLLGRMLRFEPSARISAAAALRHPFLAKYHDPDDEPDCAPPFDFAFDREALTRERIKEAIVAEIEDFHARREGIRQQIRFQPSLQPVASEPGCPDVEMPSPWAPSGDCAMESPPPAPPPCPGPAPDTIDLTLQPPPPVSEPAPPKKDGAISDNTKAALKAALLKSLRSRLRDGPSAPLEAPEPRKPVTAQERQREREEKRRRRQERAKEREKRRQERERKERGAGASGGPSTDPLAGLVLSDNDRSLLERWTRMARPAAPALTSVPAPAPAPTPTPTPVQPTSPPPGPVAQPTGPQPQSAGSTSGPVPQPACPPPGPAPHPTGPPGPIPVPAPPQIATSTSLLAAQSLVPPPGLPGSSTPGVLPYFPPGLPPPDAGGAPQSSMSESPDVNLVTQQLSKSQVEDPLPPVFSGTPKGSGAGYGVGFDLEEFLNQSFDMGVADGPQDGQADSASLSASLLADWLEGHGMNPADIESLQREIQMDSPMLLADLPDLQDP

With `O=C(NCCCNc1nc(Nc2cccc(NC(=O)N3CCCC3)c2)ncc1I)c1cccs1`, in [1], the liver cell % of control is 74.4% and 44.5% and 88.3%; the parasite % of control was 0.4% (inactive) and 0.22% (inactive) and 6.81% (inactive).
With `CN(C)Cc1c(C(=O)NCCOc2ccc(C(=O)NO)cc2)oc2ccccc12`, the inhibition was 45.6% (inactive) in experiment [2] (at 0.5 µM); -17% in experiment [2] (setting [13]); 62.1% in [2] (setting [14]); 98.2% in [2] (setting [15]); 25.5% (inactive) in experiment [3] (at 0.5 µM); 32.6% in experiment [3] (setting [16]). The inhibition was 21.9% in experiment [3] (setting [17]); 99.3% (active) in [4] (at 0.5 µM); 99.1% in [4] (setting [18]); 99.5% in experiment [4] (setting [19]); 49.7% (inactive) in [5] (at 0.5 µM); 11.1% in experiment [5] (setting [20]). Further, the inhibition is 27.1% in experiment [5] (setting [21]); 51.5% (inactive) in [6] (at 0.5 µM); 71.4% in [6] (setting [14]); 106% in experiment [6] (setting [15]); 111% in [7] (setting [22]); 59.3% (inactive) in experiment [7] (at 0.5 µM). The inhibition is 125% in experiment [7] (setting [23]); 49.9% (inactive) in [8] (at 0.5 µM); 45% in experiment [8] (setting [24]); 44% in [8] (setting [25]); 80.7% (active) in [9] (at 0.5 µM); 78.9% in [9] (setting [26]). Further, the inhibition in experiment [9] (setting [27]) was found to be 81.1%; in experiment [9] (single agent, at 0.05 µM) it was 38.5%; in experiment [9] (single agent, at 5 µM), 96.4%.
`C=C(c1ccc(C(=O)O)cc1)c1cc2c(cc1C)C(C)(C)CCC2(C)C`: in [10], the parasite load remaining was 34.5% (inactive) and the viability came out at 146%. Besides, the z-score in experiment [11] was 0.715 (inactive).
Consider `CN1CCc2c(c3ccccc3n2Cc2ccc(C(=O)NO)cc2)C1`, for which the inhibition in experiment [2] (at 0.5 µM) was -13.1% (inactive); in [2] (setting [13]) it was -12% and -15.8%; in [2] (setting [14]), -23.4% and -23.9%; in [2] (setting [15]), -0.081% and -53.5%; in experiment [3] (at 0.5 µM), 21.5% (inactive) and -46.3% (inactive); in [3] (setting [16]), -14.9% and -43.1%. Further, the inhibition in experiment [3] (setting [17]) was 34.9% and -68.1%; in experiment [4] (at 0.5 µM) it was -1.98% (inactive) and 0.91% (inactive); in experiment [4] (setting [18]), -6.31% and -10.4%; in experiment [4] (setting [19]), 1.42% and 11.7%; in experiment [5] (at 0.5 µM) it was 1.69% (inactive) and 0.65% (inactive); in experiment [5] (setting [20]), -1.11% and -13.8%. In addition, the inhibition is 3.47% and 1.13% in [5] (setting [21]); -14.9% (inactive) and -18.4% (inactive) in experiment [6] (at 0.5 µM); -17.1% and -16.5% in experiment [6] (setting [14]); -17.1% and 0.035% in experiment [6] (setting [15]); 19.3% and 22.8% in [7] (setting [22]); -0.05% (inactive) and 2.69% (inactive) in experiment [7] (at 0.5 µM). The inhibition was 23.3% and 11.9% in experiment [7] (setting [23]); -0.01% (inactive) and -0.33% (inactive) in experiment [8] (at 0.5 µM); 5.22% and 4.02% in experiment [8] (setting [24]); -7.05% and -4.68% in experiment [8] (setting [25]); 17% (inactive) and -23.2% (inactive) in experiment [9] (at 0.5 µM); -9.72% and -7.89% in experiment [9] (setting [26]). The inhibition in [9] (setting [27]) was 29.2% and -33%; in [9] (single agent, at 0.05 µM) it was -10.6% and -2.77%; in experiment [9] (single agent, at 5 µM), 6.01% and -28.9%.
Consider `CN(C)CC(C)(C)CNc1nn2c(-c3ccccc3)nnc2cc1C1CCC1`, for which, in experiment [1], the liver cell % of control was 58.5% and 89.5% and 101%; the parasite % of control is 54.4% (inactive) and 60.7% (inactive) and 52.9% (inactive).
`C[C@H]1[C@H](C)CC[C@]2(C(=O)O)CC[C@]3(C)C(=CC[C@@H]4[C@@]5(C)C[C@@H](O)[C@H](O)[C@@](C)(CO)[C@@H]5CC[C@]43C)[C@H]12`: the luciferase signal in experiment [12] is 36 AU (inactive).
Turning to `COc1ccc(-c2nc(N3CCOCC3)c3sc(CN(C)c4ncc(C(=O)NO)cn4)cc3n2)cn1`, the inhibition in [2] (at 0.5 µM) is 93% (active) and 88.4% (active); in experiment [2] (setting [13]) it was 27.1% and 15.8%; in experiment [2] (setting [14]) it was 91.8% and 93.4%; in experiment [2] (setting [15]) it was 100% and 102%; in experiment [3] (at 0.5 µM), 77.2% (inactive) and 40.2% (inactive); in experiment [3] (setting [16]), 83.7% and 62.7%. Besides, the inhibition is 71.6% and 16.5% in experiment [3] (setting [17]); 99.8% (active) in [4] (at 0.5 µM); 99.7% in [4] (setting [18]); 99.9% and 99.8% in experiment [4] (setting [19]); 74.5% (inactive) and 79.8% (inactive) in experiment [5] (at 0.5 µM); 5.77% and 13.7% in experiment [5] (setting [20]). Moreover, the inhibition is -4.75% and -1.55% in [5] (setting [21]); 82.2% (active) and 85.4% (active) in experiment [6] (at 0.5 µM); 93.9% and 97.3% in experiment [6] (setting [14]); 110% and 105% in experiment [6] (setting [15]); 118% and 117% in experiment [7] (setting [22]); 79.8% (inactive) and 83.2% (active) in experiment [7] (at 0.5 µM). Further, the inhibition in [7] (setting [23]) is 127% and 131%; in [8] (at 0.5 µM), 101% (active) and 102% (active); in experiment [8] (setting [24]), 103% and 104%; in experiment [8] (setting [25]) it was 100% and 101%; in experiment [9] (at 0.5 µM), 88.6% (active) and 47.7% (inactive); in experiment [9] (setting [26]) it was 89.3% and 57.8%. For the same compound, the inhibition was 88% and 41.7% in experiment [9] (setting [27]); 21.7% and -65.8% in experiment [9] (single agent, at 0.05 µM); 99.3% and 99% in experiment [9] (single agent, at 5 µM).
